In PubChem BioAssay AID602373 (National Center for Advancing Translational Sciences (NCATS), 2012):
Records with an inconclusive call do not appear. Calls of active or inactive are those of the source. The call rests on the fitted dose curve; in most records, active means well fitted inhibition curve with a large enough effect; inconclusive means small, poorly fitted or top-dose-only effect; inactive means no such curve, though single readings can be large or run the other way.

Test: qHTS Assay for Inhibitors of Bacillus subtilis Sfp phosphopantetheinyl transferase (PPTase): Hepg2 Assay
Details: HepG2 cytotoxicity counter-screen; series mostly up to 46.1 µM; activity change, negative = inhibition: at the top concentration
From the text: The covalent attachment of a phosphopantetheinyl (4'-PP) arm to a variety of synthases and other proteins is a key posttranslational protein modification. The 4'-PP is installed on the proteins post-translationally from coenzyme A (CoA) on a conserved serine residue by action of phosphopantetheinyl transferase (PPTase) enzymes. Phosphopantetheinylation is essential for synthase activity, and removal of the PPTase gene precludes natural product synthesis in microorganisms, or in the case of fatty acid biosynthesis, renders the organism unviable. PPTase enzymes belong to a distinct structural superfamily. Within bacteria, these enzymes are grouped into two classes based upon primary structure, the AcpS-Type and Sfp-Type PPTases.
Sfp-type PPTases, corresponding to an activator of surfactin production in Bacillus subtilis, are responsible for modifying type I polyketide and nonribosomal peptide synthases of prokaryotes. Sfp-type PPTases are responsible for the activation of a variety of pathogen-associated virulence factors. Among these compounds are toxins such as mycolactone from Mycobacterium ulcerans, siderophores such as vibriobactin from Vibrio cholerae or mycobactin from Mycobacterium tuberculosis, as well as the mycolic acids which form the waxy cell wall of Mycobacteria. The biosyntheses of these natural products are considered attractive targets for drug design.
In search of small molecule Sfp-PPTase inhibitors, a fluorescence quenching assay was developed for detection of Bacillus subtilis Sfp-PPTase enzymatic activity in a miniaturized high-throughput format. The consensus ybbr acceptor peptide […] was N-terminally labeled with Black Hole Quencher-2 (BHQ-2) and used in combination with rhodamine-labeled coenzyme A as a co-substrate.
Phosphopantetheinyl transfer is a process essential to cellular viability and maintenance in all forms of life. Cell-permeable and stable compounds acting as PPTase inhibitors are anticipated to be growth inhibitory agents. This assay sought to assess the toxicity of test compounds in the HepG2 hepatocarcinoma cells; a human cell line whose use additionally determines the toxicity of test article metabolites.
NIH Chemical Genomics Center [NCGC]
NIH Molecular Libraries Probe Centers Network [MLPCN]
Assay Submitter (PI): Michale Burkart, University of California, San Diego
Test compounds' toxicity was assessed by measuring cellular ATP content using a luciferase-coupled ATP quantitation assay (CellTiter-Glo; Promega, Madison, WI). In this assay, luminescent signal is proportional to amount of ATP, and thus to the number of metabolically competent cells. Briefly, Hepg2 cell suspension (5 uL, 4 x 10^5 cells/mL) was dispensed into 1,536-well tissue-culture treated white/solid bottom assay plates (Greiner Bio-One North America, Monroe, NC) using a Flying Reagent Dispenser (Aurora Discovery, Carlsbad, CA). Cells were incubated at 37 deg C for 6 hr to allow for cell attachment, followed by addition of compounds via pin tool (Kalypsys, San Diego, CA). After compound addition, plates were incubated for 48 hr at 37 deg C. At the end of the incubation period, CellTiter-Glo reagent (5 uL) was added, plates were incubated at room temperature in the dark for 30 min, and the luminescence intensity of each well was determined using a ViewLux plate reader (PerkinElmer, Shelton, CT). The positive control was 92 uM and 41 uM of tetra-N-Octylammonium bromide, and the negative control was DMSO.

| Structure (SMILES) | activity change, negative = inhibition | Potency |
| --- | --- | --- |
| Cc1cc(C)nc(NC(=S)N2CCN(Cc3c(F)cccc3Cl)CC2)c1 | 4.35% (inactive) |  |
| FC(F)(F)c1cccc(N2CCN(C(=S)Nc3ncnc4ccccc34)CC2)c1 | -5.29% (inactive) |  |
| COc1cccc(NC(=S)N2CCN(c3ccc(C(F)(F)F)cc3[N+](=O)[O-])CC2)n1 | -3.46% (inactive) |  |
| COc1cccc(NC(=S)N2CCN(c3ccccc3C(F)(F)F)CC2)n1 | -4.58% (inactive) |  |
| COc1cccc(NC(=S)N2CCN(c3cccc(C(F)(F)F)c3)CC2)n1 |  | 28.1 µM (active) |
| Cc1cc(C)nc(NC(=S)N2CCN(c3ccc(NS(C)(=O)=O)nn3)CC2)c1 | 0.438% (inactive) |  |
| Cc1ccnc(N=C(N)N2CCN(c3cccc(C(F)(F)F)c3)CC2)c1 |  | 28.1 µM (active) |
| Cc1cc(C)nc(NC(=C(C#N)C#N)N2CCN(c3cccc(C(F)(F)F)c3)CC2)c1 |  | inactive |
| Cc1ccnc(NC(=S)NCCN(C)c2cccc(C(F)(F)F)c2)c1 | 3.44% (inactive) |  |
| FC(F)(F)c1cccc(N2CCN(C(=S)Nc3cc(C(F)(F)F)ccn3)CC2)c1 |  | 19.9 µM (active) |
| Cc1ccnc(N(C)C(=S)N2CCN(c3cccc(C(F)(F)F)c3)CC2)c1 | -10.8% (inactive) |  |
| Cc1cc(C)nc(NC(=S)N2CCN(c3ccc(Cl)nn3)CC2)c1 | -6.42% (inactive) |  |
| CC(Cc1ccccc1)C(=O)Nc1ccc(Cl)cc1C(=O)O (configuration not stated) | -0.724% (inactive) |  |
| Cc1cc(C)nc(NC(=S)N2CCN(c3cnc4nccn4c3)CC2)c1 | -7.6% (inactive) |  |
| CC(=O)c1ccc(N2CCN(C(=S)Nc3cc(C)ccn3)CC2)cc1 | -7.72% (inactive) |  |
| CCN1CCN(C(=S)c2ccc(O)cc2)CC1 | 6.5% (inactive) |  |
| COc1cccc(NC(=S)N2CCN(c3ccc(Cl)cc3Cl)CC2)n1 | -2.52% (inactive) |  |
| Cc1cc(C)nc(NC(=S)N2CCN(c3ccc4cn(C)nc4c3)CC2)c1 | 11.5% (inactive) |  |
| COc1cc(NC(=S)N2CCN(c3cccc(C(F)(F)F)c3)CC2)nc2ccccc12 | -1.11% (inactive) |  |

| Structure (SMILES) | activity change, negative = inhibition | Potency |
| --- | --- | --- |
| COc1cccc(NC(=S)N2CCN(c3cccc(C(F)(F)F)n3)CC2)n1 | -11.6% (inactive) |  |
| Cc1ccnc(NC(=S)N2CCNCC2)c1 | -3.85% (inactive) |  |
| S=C(Nc1cc(Cl)ccn1)N1CCN(c2ccc(Cl)cc2Cl)CC1 | -11.7% (inactive) |  |
| Cc1ccnc(NC(=O)N2CCN(c3cccc(C(F)(F)F)c3)CC2)c1 |  | 6.28 µM (active) |
| Cc1cc(C)nc(NC(=S)N2CCN(c3nncs3)CC2)c1 | -6.67% (inactive) |  |
| COc1ccc(N2CCN(C(=S)Nc3cc(C)ccn3)CC2)cc1 | -8.81% (inactive) |  |
| Cc1cc(C)nc(NC(=S)N2CCN(c3ccc4nncn4c3)CC2)c1 | 1.53% (inactive) |  |
| FC(F)(F)c1cnc(N2CCN(C(=S)Nc3cc(Cl)ccn3)CC2)c(Cl)c1 | -6.14% (inactive) |  |
| Cc1cc(C)nc(NC(=S)N2CCN(c3ccccn3)CC2)c1 |  | inactive |
| COc1ccnc(NC(=S)N2CCN(c3ccc(Cl)cc3Cl)CC2)c1 | -6.72% (inactive) |  |
| Cc1ccnc(NC(=S)N2CCCN(c3cccc(C(F)(F)F)c3)CC2)c1 |  | 25 µM (active) |
| Cc1cc(C)nc(NC(=S)N2CCN(c3ccc(Cl)cc3C(F)(F)F)CC2)c1 | -3.78% (inactive) |  |
| Cc1ccnc(NC(=S)NC2CCN(c3cccc(C(F)(F)F)c3)CC2)c1 | -11.6% (inactive) |  |
| Cc1cc(C)nc(NC(=S)N2CCN(c3ccc(N4CCCC4)nn3)CC2)c1 | 2.21% (inactive) |  |
| Cc1cc(C)nc(NC(=S)N2CCN(c3nccs3)CC2)c1 | 6.89% (inactive) |  |
| CN(C)c1ccc2nc(NC(=S)N3CCN(c4cccc(C(F)(F)F)c4)CC3)sc2c1 |  | 8.88 µM (active) |
| Cc1cc(C)nc(NC(=S)N2CCN(c3ncccc3C#N)CC2)c1 | -4.59% (inactive) |  |
| Cc1cc(C)nc(NC(=S)N2CCN(c3ccc4ncccc4c3[N+](=O)[O-])CC2)c1 | 1.59% (inactive) |  |
